Screens (PubChem)
An excerpt weighted towards active compounds, which were near 3.2% of everything screened.
PG9 Ab binder: small molecules binding HIV-1 gp120 antibody PG9. TR-FRET gp120-PG9 antibody binding. inhibition, % at 6.7 µM. actives 0.43% (n = 360,000). AID 624416; in the data active = inhibition above about 8.5%
MsrA act: activators of bovine methionine sulfoxide reductase A | actives 0.3% (n = 360,000) | purified bovine MsrA, absorbance read-out | activation, % at 10.6 µM; in the data active = activation above about 7.5%;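 also: 0% = vehicle and 100% = reference activator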
rCAG RNA binder: molecules binding r(CAG) RNA repeats; actives 1.3% (n = 370,000); r(CAG) RNA repeat, TO-PRO-1 dye displacement fluorescence; inhibition, % at 3 µM;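 active = inhibition above the plate cutoff, the mean of all test compounds on that plate plus 3 SD, cut at about 35% in these data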;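 also: 0% = DMSO alone and 100% = 100 µM mitoxantrone as full dye displacement; higher means more dye released from RNA so lower well fluorescence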
MsrA inhibitor: inhibits bovine methionine sulfoxide reductase A | actives 0.75% (n = 360,000) | inhibition, % at 15.5 µM | purified bovine MsrA, absorbance read-out | AID 651718; in the data active = inhibition above about 4.5%;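 also: 0% = vehicle wells with enzyme and 100% = reference inhibitor wells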
HGIII-sPLA2 inh: Blocks human group III sPLA2 activity; QFRET BODIPY PC-A2 liposome hydrolysis, fluorescence; inhibition, % at 12.2 µM; actives 0.56% (n = 370,000);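 active = inhibition above mean plus 3 SD of compounds lying within the high and low control bounds, cut at about 19% in these data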;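 also: 0% = median of test compound wells and 100% = no enzyme DMSO wells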
Target sequence (Q9NZ20 whole entry, looked up): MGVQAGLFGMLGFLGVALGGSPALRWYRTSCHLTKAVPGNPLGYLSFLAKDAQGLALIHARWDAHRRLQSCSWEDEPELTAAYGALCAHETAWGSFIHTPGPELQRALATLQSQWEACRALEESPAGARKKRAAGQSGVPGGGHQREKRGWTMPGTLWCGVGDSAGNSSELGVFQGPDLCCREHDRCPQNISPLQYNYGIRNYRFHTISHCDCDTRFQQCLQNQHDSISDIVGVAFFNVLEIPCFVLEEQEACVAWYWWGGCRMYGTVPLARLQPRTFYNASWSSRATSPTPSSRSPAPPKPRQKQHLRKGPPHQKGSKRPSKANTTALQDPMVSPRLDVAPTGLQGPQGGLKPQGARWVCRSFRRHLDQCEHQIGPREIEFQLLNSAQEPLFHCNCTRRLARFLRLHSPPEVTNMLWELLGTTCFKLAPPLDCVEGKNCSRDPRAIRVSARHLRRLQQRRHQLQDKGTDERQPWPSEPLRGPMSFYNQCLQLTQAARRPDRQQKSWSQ
sPLA2 confirm: human GIII-sPLA2 inhibition, confirmation | actives 34% (n = 2,000) | inhibition, % at 12.2 µM | recombinant hGIII-sPLA2, BODIPY PC-A2 QFRET fluorescence | AID 743280 | shares compounds with HGIII-sPLA2 inh;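 active = mean inhibition across triplicates above the hit cutoff set in the earlier primary screen, cut at about 19% in these data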;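 also: 0% = enzyme with DMSO and 100% = DMSO wells lacking enzyme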
BODIPY interf: counter-screen for HGIII-sPLA2 inhibitors: 535nm fluorescence interference; actives 8.5% (n = 2,000); inhibition, % at 12.2 µM; BODIPY FL product fluorescence interference, QFRET; shares compounds with HGIII-sPLA2 inh;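 active = average inhibition above the solvent-only control mean plus 3 SD, cut at about 6% in these data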;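 also: 0% = DMSO with substrate plus product and 100% = DMSO with substrate alone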
535nm interf DR: interferes with 535nm fluorescence in dose response counter-screen; shares compounds with HGIII-sPLA2 inh; BODIPY FL product fluorescence interference, cell-free; IC50, µM; 240 tested, under 10 active; AID 743455;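 active = IC50 at or below 10 µM; inactive = IC50 above 10 µM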
An asterisk follows results filed as active; . = no result given.

SMILES	PG9 Ab binder	MsrA act	rCAG RNA binder	MsrA inhibitor	HGIII-sPLA2 inh	sPLA2 confirm	BODIPY interf	others
O=C(NC(=S)NNC(=O)c1ccco1)c1ccc(F)cc1	0.2	3.1	0.2	3.3	16.4	.	.
CCCCn1c(-c2nn(C)c(C)c2Cl)n[nH]c1=S	-1.6	4.6	2.2	0.4	19.8*	24.0*	-3.7
COc1ccc(CC(N)c2csc(NC(=O)Nc3cc(OC)ccc3OC)n2)cc1 (stereo not given)	1.8	-1.6	12.8	0.8	18.6	.	.
O=C(NCc1ccco1)c1ccc(COCC(F)(F)F)cc1	0.3	0.9	-0.3	0.8	-2.2	.	.
Cc1ccc2c(c1)C(=O)C(=O)N2CCOc1ccccc1	-0.5	-10.0	-1.5	0.8	25.3*	12.9	-1.2
Cc1ccc(N=Nc2ccc3ccccc3c2O)cc1	1.4	-2.5	-2.9	0.5	20.4*	30.4*	8.3*
Cc1ccc(C(=O)C2CCN(CC(=O)NC(C)C)CC2)cc1	.	.	-1.5	.	2.5	.	.
CCC(C)NC(=O)c1ccc(NC(=O)C2=C(C)OCCS2)cc1 (stereo not given)	-0.9	-2.6	0.1	0.9	20.6*	-0.9	-7.2
C[C@H](CCC(=O)N(c1ccccc1)c1ccccc1)CC1CCCCC1	.	.	1.8	.	3.7	.	.
CCc1noc(C)c1C(=O)Nc1nc2c(C)cccc2s1	0.8	-3.2	-3.4	1.7	-17.7	.	.
CC(C)c1ccc(NC(=O)Nc2nc(C(N)CCc3ccccc3)cs2)cc1 (stereo not given)	0.2	3.0	30.4	0.9	21.4*	17.0	-10.3
CCCCCCCCN1C(=O)[C@@H](CC(=O)NCCC(C)C)C[C@@]2(C(=O)OC)C1=C[C@H](COCc1ccccc1)O[C@@H]2C	.	.	7.9	.	-14.8	.	.
O=c1cc(-c2cc3ccccc3o2)c2cc(O)ccc2o1	.	-4.7	.	.	.	.	.
COC(=O)C[C@H]1CC[C@@H]2[C@H](COc3ccc(NC(=O)C(C)C)cc3C(=O)N2C)O1	.	.	2.4	.	19.2*	-0.5	-5.9
CNc1nc(-c2ccccc2)nc(-c2ccccc2)c1C#N	5.0	0.7	0.9	0.1	19.6*	-3.7	-5.1
CCCCCC/C(=N/O)c1ccccn1	0.8	-1.9	-4.3	1.2	21.7*	12.0	-6.3
O=c1nc(NCc2ccccc2Cl)cn[nH]1	-1.0	-11.3	-3.6	0.3	24.6*	-0.8	-6.5
COc1cc2c(cc1NC(=O)CSc1nnc(-c3ccccc3C)n1Cc1ccco1)oc1ccccc12	.	.	12.1	.	-16.9	.	.
Nc1nc(-c2cccs2)c(CC(=O)O)s1	-2.4	-7.2	5.7	1.3	-0.3	.	.
CCCCn1c(-c2csc3c2CCC(C)C3)n[nH]c1=S (stereo not given)	0.4	-0.3	-0.8	-0.8	-6.6	.	.
COc1cccc(CNC(=O)Cn2c(-c3ccccc3)cc(C(C)=O)c2C)c1	.	.	7.7	.	7.2	.	.
CCN(CCCNC(=O)C1CCC(=O)N1C1CCCC1)c1cccc(C)c1 (stereo not given)	0.1	-0.1	-3.2	-0.2	-5.4	.	.
CCCCOc1ccc(S(=O)(=O)NC(=O)C2(C)CCN2C(=O)Cc2cccs2)cc1 (stereo not given)	1.5	-2.5	26.8	-0.5	87.4*	-10.5	-6.1
COc1ccc(NC(=S)Nc2ccc(N(C)C(C)=O)cc2)cc1	0.6	-1.9	0.7	2.5	10.9	.	.
O=C1c2ccccc2C(=O)c2c(Nc3ccc(CCO)cc3)ccc(O)c21	-13.0	-0.9	16.4	0.7	20.8*	48.1*	3.4	535nm interf DR=>122
SMILES	PG9 Ab binder	MsrA act	rCAG RNA binder	MsrA inhibitor	HGIII-sPLA2 inh	sPLA2 confirm	BODIPY interf	others
COc1ccc(C(=S)Nc2ccc(N(C)C)cc2)cc1	-7.3	-3.0	7.2	2.3	23.0*	26.4*	5.2
N#CC(C(=O)Nc1ccccc1)=C1Nc2ccccc2N1	-1.5	-2.1	3.5	0.0	-22.8	.	.
CCOc1ccc(NC(=O)NNC(=O)c2ccc3ccccc3c2O)cc1	-2.4	-4.2	28.8	0.8	20.6*	24.1*	0.7
CC(C)C[C@H]1COc2cccc(F)c2S(=O)(=O)N1Cc1cn(CCC2OCCO2)nn1	.	.	1.7	.	0.6	.	.
Cn1c2ccc(F)cc2c2ncn(CC3CCCO3)c(=O)c21 (stereo not given)	0.0	-1.9	-2.5	0.6	20.7*	-0.6	-5.1
C/C(=N\NC(=S)NC1CCCCC1)c1ccc(C#N)cc1	-2.7	-3.4	-2.0	0.9	26.4*	15.9	-0.8
O=C(O)c1ccc(NC(=O)c2ccccc2NC(=O)c2cccc(F)c2)cc1	-0.3	-2.0	7.5	-0.1	-7.2	.	.
CCCC[n+]1c2ccccc2cc2ccccc21	-1.7	-2.5	3.7	-1.2	39.8*	52.2*	-7.1	535nm interf DR=>122
C[C@@H]1CN(C(=O)OC(C)(C)C)CCN1c1ccc(N2CC[C@H](O)C2)c(C#N)c1	-0.6	.	1.3	1.0	21.5*	7.6	-12.6
Cc1ccc(/C=N/NC(=O)CSc2nc3ccccc3c(=O)n2-c2ccccc2C)s1	-1.2	-3.4	5.3	0.6	-5.0	.	.
COc1ccccc1/C=N/NC(=O)C(=O)Nc1ccccc1OC(F)(F)C(F)F	-0.6	-2.8	-6.6	2.3	10.7	.	.
Cc1cccc(OCCN2C(=O)C(=O)c3cc(C)ccc32)c1	0.0	-1.7	-1.4	1.8	23.9*	21.3*	-1.3
CCC(Oc1ccccc1)C(=O)NCCOC (stereo not given)	-0.3	-4.2	6.7	-0.1	20.8*	0.0	-6.9
CC(=O)NC(c1ccc(Cl)cc1Cl)c1ccc2cccnc2c1O (stereo not given)	0.9	-1.1	8.4	0.6	19.4*	23.0*	-8.8
CC(C)c1cc(C(=O)NCc2ccc(F)cc2)c(N)s1	-0.6	.	7.9	1.2	21.2*	23.7*	1.8
CCOC(=O)CNS(=O)(=O)c1ccc2c3c(cccc13)C(=O)N2CC	2.8	-5.9	-0.4	0.9	-1.7	.	.
Cc1cc(NS(=O)(=O)c2ccc(NC(=O)CSc3nnc(-c4ccncc4)n3Cc3ccco3)cc2)nc(C)n1	.	.	17.2	.	0.5	.	.
O=C(NC(=S)Nc1ccc2oc(=O)ccc2c1)c1cc2ccccc2o1	1.1	-4.1	0.7	0.2	22.3*	3.8	-1.9
CC12CCC(C(=O)NCCCN3CCOCC3)(C(Br)C1=O)C2(C)C (stereo not given)	0.2	1.4	-1.9	-0.2	20.9*	1.1	-0.9
O=C(CNC(=O)c1ccc(Br)cc1)c1ccccc1	-0.3	-0.4	1.8	-1.0	-18.1	.	.
COc1ccc(NC(=S)NNC(=O)COc2ccc(Cl)cc2Cl)cc1	0.4	-1.0	22.5	-0.4	13.4	.	.
S=c1[nH]c2ccccc2n2c(=S)[nH]nc12	-97.6	5.6	6.0	3.7	20.8*	26.1*	-4.7
O=C(N/N=C/c1sc2ccccc2c1O)c1ccccc1	.	-4.1	.	.	.	.	.
CCCCCCCCN1CN2Cc3ccccc3C2CS1(=O)=O (stereo not given)	.	.	-0.9	.	-2.5	.	.
O=S(=O)(Cc1ccc(Cl)cc1)N1CCCC1	-0.6	-2.3	-3.7	0.9	20.6*	5.1	-8.0
COC(=O)C1CN(Cc2ccccc2)CCS(=O)(=O)N1Cc1cn(Cc2cccc(Cl)c2)nn1 (stereo not given)	.	.	10.8	.	-1.6	.	.
